SRC1 inh = SRC1 coactivator transcriptional activity inhibitors, primary screen, cell-based, luminescence | Nuclear receptor coactivator 1 (Homo sapiens), Q15788 | HEK293 GAL4-SRC1 luciferase reporter | inhibition, % at 3.6 µM | actives 0.12% (n = 360,000);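 active means inhibition above the campaign mean plus 3 SD, with each screening campaign given its own cutoff, cut at about 60% in these data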;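 further: 0% = DMSO treated cells and 100% = gossypol at 36 µM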
NCOA2 inhibitor = inhibition of GAL4-SRC2 driven luciferase reporter, primary screen, SRC2 inhibitor project, cell-based, luminescence | Nuclear receptor coactivator 2 (Homo sapiens), Q15596 | HEK293 GAL4-SRC2 luciferase reporter | inhibition, % at 9 µM | actives 0.17% (n = 370,000) | AID 651957, 2012;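 active means inhibition above the mean inhibition of all tested compounds plus 3 SD, set per campaign, cut at about 52% in these data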;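 further: 0% = DMSO treated cells and 100% = cells given Gossypol at 36 µM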
COUP-TFII inh = NR2F2 transcriptional activity inhibitors, primary screen, cell-based, luciferase reporter, HEK293T, luminescence; AID 686940, 2013; actives 0.7% (n = 370,000); HEK293T NGFI-A luciferase reporter; COUP transcription factor 2 (Homo sapiens), P24468; inhibition, % at 8.6 µM;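 active means inhibition above a per-plate cutoff, mean inhibition of test wells between control levels plus 3 SD, cut at about 38% in these data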;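 further: cells cotransfected with COUP-TFII expression vector driving the NGFI-A reporter; 0% = median of COUP-TF2 test wells and 100% = reporter-only cells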
GalR3 antagonist = GalR3 antagonists in HEK293 cells, primary screen, cell-based, fluorescence readout. Galanin receptor type 3 (Homo sapiens), O60755. HEK293 GalR3-CNG cAMP membrane potential fluorescence; galR3 body fused to GalR1 C-terminus. inhibition, % at 3 µM. actives 0.44% (n = 360,000);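 active means inhibition above the screen-wide average plus 3 SD, cut at about 13% in these data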;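 further: forskolin and galanin both at EC90 stimulate the cells; cAMP rise reported by CNG channel membrane potential dye signal; 0% = forskolin plus galanin with DMSO and 100% = forskolin alone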
NR5A2 inv ag = LRH-1 (NR5A2) inverse agonists, primary screen, cell-based, luminescence, HEK293T, StAR-luciferase reporter; Nuclear receptor subfamily 5 group A member 2 (Homo sapiens), O00482; LRH-1 transfected, 24 h; inhibition, % at 3.6 µM; actives 0.13% (n = 360,000); AID 602396, 2012;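 active means inhibition above the mean inhibition of all tested compounds plus 3 SD, cut at about 73% in these data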;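 further: 0% = DMSO wells and 100% = reporter-only cells lacking LRH-1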
Target sequence (O00482 whole entry, looked up): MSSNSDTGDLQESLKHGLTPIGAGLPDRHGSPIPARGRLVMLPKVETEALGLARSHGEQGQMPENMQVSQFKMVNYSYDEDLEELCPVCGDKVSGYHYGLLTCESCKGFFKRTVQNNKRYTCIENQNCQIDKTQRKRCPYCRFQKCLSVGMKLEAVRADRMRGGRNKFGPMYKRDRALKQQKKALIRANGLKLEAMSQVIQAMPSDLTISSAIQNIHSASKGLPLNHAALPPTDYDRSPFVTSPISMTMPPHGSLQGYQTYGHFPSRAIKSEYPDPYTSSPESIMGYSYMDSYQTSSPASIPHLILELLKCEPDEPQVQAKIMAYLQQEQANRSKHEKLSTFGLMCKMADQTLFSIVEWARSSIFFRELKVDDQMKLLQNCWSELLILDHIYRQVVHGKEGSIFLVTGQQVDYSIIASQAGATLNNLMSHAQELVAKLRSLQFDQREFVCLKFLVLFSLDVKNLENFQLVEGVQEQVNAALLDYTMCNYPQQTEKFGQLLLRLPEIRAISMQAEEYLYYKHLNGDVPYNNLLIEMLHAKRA
SRC3 inh = SRC3 coactivator transcriptional activity inhibitors, primary screen, cell-based, luminescence. Nuclear receptor coactivator 3 (Homo sapiens), Q9Y6Q9. HEK293 GAL4-SRC3 luciferase reporter. inhibition, % at 3.6 µM. actives 0.17% (n = 360,000). AID 588352, 2011;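 active means inhibition above a per-campaign cutoff, the mean of all compounds plus 3 SD, cut at about 60% in these data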;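 further: 0% = DMSO-treated cells and 100% = gossypol-treated cells at 36 µM; higher means less SRC3-driven luciferase light from the GAL4 reporter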
Gal4-VP16 ctr = Gal4-VP16 luciferase reporter inhibitors, counter-screen for COUP-TFII antagonist project, cell-based, luminescence, HEK293; actives 25% (n = 2,500); shares compounds with COUP-TFII inh; inhibition, % at 8.5 µM; in the data active means inhibition above about 13%
NR2F2 inh conf = NR2F2 transcriptional activity inhibitors, confirmation, cell-based, luciferase reporter, HEK293, triplicate | shares compounds with COUP-TFII inh | actives 45% (n = 2,500) | AID 687008, 2013 | HEK293 NGFI-A luciferase reporter, luminescence | inhibition, % at 8.5 µM;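 active means mean inhibition over three repeats above a set limit taken from the earlier primary screen, cut at about 38% in these data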;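 further: 100% = cells given the luciferase reporter alone without the COUP-TF2 vector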
* hit, by the source's call; / = no result given. Only some compounds are listed: those with a hit (about 1.1% of all), similar ones and a draw of the others.

SMILES	SRC1 inh	NCOA2 inhibitor	COUP-TFII inh	GalR3 antagonist	NR5A2 inv ag	SRC3 inh	Gal4-VP16 ctr	NR2F2 inh conf
COC(=O)[C@]12C[C@H](CC(=O)NCc3ccc(C)o3)C(=O)N(Cc3cccc4ccccc34)C1=C[C@H](C(C)(C)C)O[C@@H]2C	/	-6	17	/	/	/	/	/
COc1ccc(C=Cc2ccc3ccccc3n2)c(OC)c1	-6	12	47*	0	-21	4	-30	27
Cc1c[nH]c2cccc(-c3ccc4c(c3)OCO4)c12	/	-35	-24	/	/	/	/	/
CN1C(=O)/C(=C\c2ccccc2F)Sc2ccc(C(=O)NC3CCN(Cc4ccccc4)CC3)cc21	10	20	41*	-10	29	19	-2	20
COC(=O)[C@]12C[C@H](CC(=O)NCc3cccc(C(F)(F)F)c3)C(=O)N(Cc3cccc4ccccc34)C1=C[C@H](C(C)(C)C)O[C@@H]2C	/	8	-18	/	/	/	/	/
CN(c1cccc(Cl)c1)S(=O)(=O)c1cccc(C(=O)Nc2nc3ccccc3[nH]2)c1	-3	-11	42*	-8	-21	0	-39	-5
Cc1ccsc1C=Nn1c(-c2n[nH]c3c2CCC3)n[nH]c1=S	/	-9	3	/	/	/	/	/
O=c1cc(-c2ccc(O)cc2)oc2ccc3ccccc3c12	12	46	55*	-5	21	28	14*	46*
CN(CCCC(=O)Nc1ccncc1)S(=O)(=O)c1ccc(Cl)cc1	13	8	52*	-7	1	9	4	30
Cc1ccc(-n2c(SCC(=O)Nc3ccccc3-c3ccccc3)nnc2-c2cccnc2)cc1	/	-7	11	/	/	/	/	/
CC(CCN1CCC(C(O)(c2ccccc2)c2ccccc2)CC1)Oc1ccccc1C#N (stereo unspecified)	/	-6	4	/	/	/	/	/
COc1ccc(-c2nnc(SCC(=O)N/N=C\C=C/c3ccco3)n2-c2ccc(C)cc2)cc1	/	-16	10	/	/	/	/	/
CN1/C(=C/c2cccc[n+]2CCO)Sc2ccccc21	7	-39	11	-1	-5	-5	/	/
O=C(c1ccccc1)c1ccc(OCC(O)CN2CCN(S(=O)(=O)N3CCCCC3)CC2)cc1 (stereo unspecified)	14	22	42*	-8	26	3	-6	7
COc1cc(N=C2C(=O)N3c4c(cccc42)C(C)=CC3(C)C)cc(OC)c1	-15	14	-7	-1	-20	0	/	/
CCOc1ccc(C(=O)O/N=C(\N)c2ccccn2)cc1	17	65*	81*	4	29	39	-93	-4
O=C(c1cc(COc2c(F)cccc2F)on1)N1CCC(c2ccncc2)CC1	28	-7	60*	11	16	30	5	47*
CN(c1ccccc1)S(=O)(=O)c1ccc(NC(=O)c2ccc(-c3ccccc3)cc2)cc1	-9	15	13	-2	5	20	/	/
O=C(c1ccccc1)N1CCN(C(=O)N2CCOCC2)CC1	4	19	6	-2	-4	10	/	/
OCCN(CCO)CC(O)COc1ccc(Br)cc1 (stereo unspecified)	13	-23	-26	7	5	21	/	/
CC1CN(c2ccnc3cc(Cl)ccc23)CCN1C(=O)c1ccc(Cl)cc1 (stereo unspecified)	/	/	50*	/	/	/	4	16
CC(=O)c1cn(CC(=O)Nc2ccc(C)cc2C)c2ccccc12	22	25	50*	2	52	33	14*	54*

Assay outcomes deposited in PubChem by The Scripps Research Institute Molecular Screening Center.
